The list is not random: actives were taken first. Their share in the collection is about 4.1%.
hgDAF12 agonist: H. glycines DAF-12 receptor agonists, primary screen, cell-based, luminescence, HEK293, GAL4 fusion, UAS-luciferase; activation, % at 6.8 µM; Nuclear hormone receptor DAF-12 (Heterodera glycines), GAL4 fusion; HEK293 GAL4-hgDAF12 UAS-luciferase reporter, agonist luminescence; normalized to butyrate control; 370,000 tested, 1.8% active; AID 687014, 2013;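 active = activation above a cutoff set at the mean of all screened compounds plus 3 SD, cut at about 10% in these data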;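 also: 0% = DMSO wells and 100% = sodium butyrate wells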
DAX1 inh-1: DAX1 (NR0B1) inhibitors, primary screen, cell-based, HEK293, Gal4-DAX1, luciferase luminescence. Nuclear receptor subfamily 0 group B member 1 (Homo sapiens), P51843. HEK293 Gal4-DAX1 luciferase reporter. inhibition, % at 6.75 µM. 340,000 tested, 0.99% active;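 active = inhibition above the mean over all tested compounds plus 3 SD, cut at about 4.2% in these data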;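 also: 0% = DAX1-transfected cells with DMSO and 100% = empty-vector control cells with DMSO; inhibition shows as a rise in luminescence from relieved DAX1 repression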
Target sequence (P51843 207-470 limits assumed): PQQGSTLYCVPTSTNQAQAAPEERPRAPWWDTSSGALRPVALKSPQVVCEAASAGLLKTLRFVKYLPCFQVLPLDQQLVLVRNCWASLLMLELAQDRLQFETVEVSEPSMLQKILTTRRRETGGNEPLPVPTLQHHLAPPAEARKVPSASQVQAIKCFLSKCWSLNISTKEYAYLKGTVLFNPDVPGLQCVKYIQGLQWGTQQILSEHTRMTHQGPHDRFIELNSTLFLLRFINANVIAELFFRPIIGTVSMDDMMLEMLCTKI
DAX1 inh-2: DAX1 (NR0B1) inhibitors on StAR promoter, primary screen, cell-based, luminescence, SF-1 (NR5A1), full-length DAX-1; HEK293T StAR-luciferase reporter, SF-1/DAX-1 repression relief; inhibition, % at 6.8 µM; 370,000 tested, 1.1% active;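 active = inhibition above the mean over all tested compounds plus 3 SD, cut at about 3.6% in these data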;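 also: 0% = DAX-1 cells with DMSO and 100% = cells lacking DAX-1 with DMSO; higher inhibition means more luminescence from relief of DAX-1 repression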
ssDAF-12 act: S. stercoralis DAF-12 nuclear receptor activators, primary screen, cell-based, luminescence, HEK293, GRIP1 co-expression, lit1-tk-luc; activation, % at 6.8 µM; Nuclear hormone receptor DAF-12 (Strongyloides stercoralis); HEK293 ssDAF-12/GRIP1 lit1-tk-luc reporter; % of 3 µM dafachronic acid response; 370,000 tested, 1% active; AID 652126, 2013;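 active = activation above the mean over all tested compounds plus 3 SD, cut at about 0.9% in these data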;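 also: 0% = DMSO-only wells and 100% = 3 µM delta7-dafachronic acid wells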
hcDAF-12 act: H. contortus DAF-12 nuclear receptor activators, primary screen, cell-based, luminescence, HEK293, lit1-tk-luc reporter. HEK293 hcDAF-12 lit1-tk-luc reporter; 0% DMSO, 100% Δ7-dafachronic acid. activation, % at 6.8 µM. 370,000 tested, 1.4% active. AID 652067, 2013;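 active = activation above the mean of all tested compounds plus 3 SD, cut at about 5.5% in these data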;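 also: 100% = response to 3 µM Δ7-dafachronic acid high control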
LXRb hcDAF ctr: LXR agonists, Gal4 luciferase reporter, confirmation, counter-screen for hcDAF-12 agonist project, cell-based, luminescence, HEK293, H. contortus campaign; shares compounds with hcDAF-12 act; HEK293 Gal4-LXR tk-luc reporter, 24 h; normalized: DMSO 0%, positive control 100%; activation, % at 6.8 µM; 3,400 tested, under 10 active;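 active = mean percent activation of the reporter above a cutoff set as the average over tested compounds plus their standard deviation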
hcDAF12 conf: H. contortus DAF-12 receptor agonists, confirmation, cell-based, luminescence, HEK293, lit1-tk-luc, triplicate; HEK293 hcDAF-12 lit1-tk-luc reporter; % of Δ7-dafachronic acid response; 3,400 tested, 61% active; shares compounds with hcDAF-12 act; activation, % at 6.8 µM;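 active = mean activation across triplicate tests above the threshold derived from the earlier primary screen, cut at about 5.5% in these data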;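 also: 0% = DMSO only wells and 100% = 3 µM Δ7-dafachronic acid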
Numbers without * were called inactive; x = no result given.

SMILES	hgDAF12 agonist	DAX1 inh-1	DAX1 inh-2	ssDAF-12 act	hcDAF-12 act	LXRb hcDAF ctr	hcDAF12 conf
CC(=O)Nc1ccc(NC(=O)C(C)OC(=O)CC2CCCCC2)cc1 (configuration not stated)	0	1	3	-1	1	x	x
COc1ccc(CN2CCNC(=O)C2CC(=O)N(C)Cc2ccno2)c(F)c1 (configuration not stated)	0	1	1	-1	0	x	x
Cc1nn(C)c(C(=O)NC(=S)Nc2ccccc2O)c1Cl	1	1	0	1.4*	6.7*	0	6.4*
CN(C)C(=O)Cn1cc(S(=O)(=O)Cc2ccccc2)c2ccccc21	1	0	0	-1	6.6*	0	3
O=C(CSc1ncc(-c2ccccc2)n1C1CCCC1)N1CCc2ccccc21	6	0	0	0	7.4*	0	3
N#C/C(=C(/O)CN1CCCC1)c1nc(-c2ccccc2)cs1	12*	5.3*	3	1	8.8*	0	5
CCOC(=O)c1c(C)oc2c1c1c(c3ccccc32)OCN(Cc2ccccn2)C1	6	4	2	1.2*	6.8*	1	8.5*
Cc1cccc(C)c1N1C(=O)c2ccccc2NC(=O)C1C(=O)NCCOc1ccccc1 (configuration not stated)	3	x	-1	-1	1	x	x
Cc1cc(C)c(S(=O)(=O)/N=C2\C=C(NS(=O)(=O)c3ccccc3)C(=O)c3ccccc32)c(C)c1	0	-1	0	0.9*	8.0*	0	1
Cc1ccc(-c2nc3c4ccccc4ccn3c2CN2CCCCC2)cc1	2	3	0	0	6.7*	0	6
Cc1ccc(C(=O)c2c3ccc(C(F)(F)F)cc3[n+]([O-])n2CCC(N)=O)cc1	1	1	0	0	7.8*	0	2
COc1ccc(NC(=O)c2c(Cl)n(C)c3ccccc23)cc1	7	-2	-1	1.0*	8.2*	0	6.9*
CC(=O)c1ccc2c3c(cccc13)C(=O)N(CCc1ccccc1)C2=O	8	0	1	3.0*	8.4*	1	9.7*
Cn1c(-c2ccsc2)c(-c2cccs2)c2cc(-c3ccc4cc[nH]c4c3)ccc21	1	2	0	-1	0	x	x
COc1cc(/C=N/NC(=O)c2nnn(-c3nonc3N)c2C(C)C)ccc1O	12*	0	0	-2	6.7*	0	1
O=C(N/N=C/c1ccoc1)c1ccc(Br)cc1	2	0	-2	-1	2	x	x
CCCCCCn1c(=O)n2n(c1=O)C[C@]1(OC(=O)NC3CCCC3)CN(S(=O)(=O)c3ccc(C)cc3)C[C@]1(O)C2	-5	1	0	-2	-1	x	x
Cc1ccc(NP(=O)(c2ccc(N(C)C)cc2NC(=O)c2cccs2)N2CCOCC2)cc1 (configuration not stated)	6	0	0	1.5*	8.4*	0	2
O=C(O)c1cc(-c2c[nH]c3ccccc23)nc2cc3ccccc3cc12	6	x	2	1.6*	8.7*	0	9.0*
Cc1ccc2nc(NC(=O)COC(=O)c3ccncc3)sc2c1	9	0	2	-1	1	x	x
Cc1cc(C)cc(NC(=O)c2ccc(CSc3nnc(C)s3)cc2)c1	4	-1	1	-1	0	x	x
FC(F)(F)c1nc2cc3nc4ccccc4[nH]c3cc2n1	2	3	0	0	7.6*	1	4
O=C1Nc2cc(C(=O)NCCN3CCCCCC3)ccc2S/C1=C/c1ccccc1F	0	1	1	-1	-1	x	x
CCN1CCCC1CNC(=O)c1cc2cc(F)ccc2[nH]1 (configuration not stated)	4	3	1	1.2*	11*	0	5.9*
N#CC1=C(N)Oc2c(ccc3ccccc23)C1c1ccsc1 (configuration not stated)	12*	-3	-1	0.9*	7.1*	0	4
SMILES	hgDAF12 agonist	DAX1 inh-1	DAX1 inh-2	ssDAF-12 act	hcDAF-12 act	LXRb hcDAF ctr	hcDAF12 conf
Cc1ccc(C)c(N=Nc2nc3ccccc3n2C)c1	8	2	0	1.2*	12*	1	13*
Cc1cc(C)n(CCC(=O)N2CCc3ccccc32)n1	-1	1	0	0	6.9*	0	4
Cc1nc(NC(=O)c2cccs2)ccc1Br	19*	1	2	1.6*	9.8*	1	11*
COc1ccc(OCc2cc(C(=O)N(C)Cc3cnccn3)no2)c(Cl)c1	8	1	0	0	2	x	x
COC(=O)c1ccncc1C(=O)Nc1ccc(F)cc1	x	1	x	x	x	x	x
Cc1noc(C)c1CSCc1ccc(Cl)cc1	1	x	0	-1	-2	x	x
N#Cc1c(NC(=O)c2ccc([N+](=O)[O-])o2)sc2c1CCC2	7	-2	0	1.0*	8.1*	1	5
CCCCCN1C(=O)/C(=C/c2c(N3CCc4ccccc4C3)nc3ccccn3c2=O)SC1=S	6	6.0*	2	0	6.8*	0	5
COc1ccc(CNC(=O)[C@H](NC(=O)C2CCN(C(=O)[C@@H](N)CCSC)CC2)C(C)C)cc1	-3	2	0	-1	-1	x	x
O=C(NCC1CCCO1)c1cc2c(s1)CCC2 (configuration not stated)	4	4	2	-2	7.7*	0	2
O=C(c1cc2cc(F)ccc2[nH]1)N1CCc2ccccc21	13*	5.0*	2	1.9*	16*	1	9.2*
c1ccc2nc(-c3nc4ccccc4o3)ccc2c1	4	-3	1	0	13*	2	23*
CC1CCCC(C)N1C(=O)COC(=O)CCC1CCCC1 (configuration not stated)	3	-1	-1	-1	1	x	x
COc1cc(C(=O)OCC(C)=O)ccc1OCc1c(C)noc1C	1	-2	-3	-1	-2	x	x
COC(=O)C12C=C3CC(C4CC4)=C3C(=O)N1Cc1[nH]c3ccccc3c1C2 (configuration not stated)	0	x	-2	0	4	x	x
COc1ccc(CNS(=O)(=O)/C=C/c2cc(C)ccc2CNC(=O)OC(C)(C)C)cc1	-5	x	-2	-2	-4	x	x

Compound activity as filed in PubChem BioAssay.
